# An excerpt weighted towards active compounds, which were near 1.6% of everything screened.
# PPC-1+TRAIL kill = compounds killing PPC-1 cancer cells with TRAIL present, primary screen, TRAIL potentiator project, ATPLite luminescence, uHTS; 0.41% of 220,000 active; cell killing (% activity), % at 4 µM or 5 µM; PPC-1 cells + TRAIL, ATPLite viability luminescence;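 active means cell killing above 50% in the first pass at 4 µM, then a duplicate retest at 5 µM averaging 50% or more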;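 further: plate controls were cells with TRAIL plus DMSO for no effect and medium-only wells lacking cells for full effect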
# STAT3 blocker = IL-6 driven STAT3 reporter inhibitors, primary screen, U3A cells, luciferase, luminescence, MLSCN library; 0.89% of 190,000 active; inhibition, % at 5.5 µM; IL-6 STAT3-luciferase reporter; host cell line lacks STAT1;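 active means inhibition above the mean inhibition across all screened compounds plus 3 SD, cut at about 44% in these data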;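 further: 0% = DMSO only wells and 100% = 100 µM nifuroxazide control wells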
# Platelet DG rel = inhibitors of platelet dense granule secretion, primary screen, cell-based, MLPCN, human platelets. human platelet-rich plasma, SFLLRN dense granule ATP release, luminescence. inhibition, %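 (compounds screened at 7.5 µM in platelet-rich plasma)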. 0.22% of 300,000 active. AID 1663, 2009;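 active means mean replicate score, as percent of positive control, at or above 50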
# STAT1 inh-1 = STAT1 signaling inhibitors, primary screen, cell-based, HTS, luciferase reporter | NIH 3T3 STAT1-luciferase reporter, IFN-gamma, luminescence | inhibition, % at 5.5 µM | 0.35% of 200,000 active;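 active means inhibition above a set limit, the mean inhibition across all tested compounds plus 3 SD, cut at about 34% in these data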;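 further: 0% = IFN-gamma with DMSO and 100% = IFN-gamma with 300 µM nifuroxazide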
# C8 TRAIL sens = viability loss with TRAIL in NB7+C8 cells, primary screen, TRAIL sensitizer project, cell-based, ATPlite luminescence; 1% of 360,000 active; inhibition (viability loss, TRAIL sensitization), % at 10 µM;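 active means compounds causing at least 50% loss of cell viability in the single-dose screen, relative to plate controls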
# STAT1 inh-2 = STAT1 signaling inhibitors, confirmation, cell-based, HTS, luciferase reporter; NIH 3T3 STAT1-luciferase reporter, IFN-gamma, luminescence; shares compounds with STAT1 inh-1; AID 1263, 2008; inhibition, % at 5.5 µM; 55% of 200 active;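 active means triplicate mean inhibition exceeding the hit cutoff computed for the primary STAT1 screen, cut at about 35% in these data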;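 further: 0% = DMSO with IFN-gamma and 100% = 300 µM nifuroxazide with IFN-gamma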
# NFkB inh = NF-kB reporter inhibitors, TNF-alpha stimulated, counter-screen for STAT1 inhibitor project, cell-based, HEK293T, luciferase luminescence; 30% of 200 active; shares compounds with STAT1 inh-1; TNF-alpha induced; inhibition, % at 5.7 µM;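 active means inhibition above the mean of solvent-only control wells plus 3 SD of those wells, cut at about 15% in these data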;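 further: 0% = DMSO with TNF-alpha and 100% = MG-132 control with TNF-alpha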
# STAT3 inh 2 = STAT3 reporter inhibition by STAT1 hits, counter-screen for STAT1 inhibitor project, U3A cells, luciferase, luminescence, triplicate; shares compounds with STAT1 inh-1; IL-6 STAT3 luciferase reporter; cells lacking STAT1; inhibition, % at 5.7 µM; 20% of 200 active; AID 1310, 2008;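 active means inhibition above the mean of solvent-only control wells plus 3 SD, set per campaign, cut at about 25% in these data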;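 further: 0% = IL-6 plus DMSO and 100% = IL-6 plus nifuroxazide control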
# PPC1 cytotox = cytotoxicity in PPC-1 cells, confirmation, cytotoxicity control for TRAIL apoptosis potentiator project, cell-based, ATP content luminescence; shares compounds with PPC-1+TRAIL kill; PPC-1 viability, ATPlite luminescence, overnight; cytotoxicity, % at 5 µM; 50% of 1,200 active; AID 1447, 2008;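 active means reconfirmed compounds whose average cytotoxicity reaches 50% or more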;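 further: 0% = DMSO-treated cells and 100% = wells holding medium but no cells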
# * hit, by the source's call; · = not tested or not shown; ! = repeats disagree.
SMILES,PPC-1+TRAIL kill,STAT3 blocker,Platelet DG rel,STAT1 inh-1,C8 TRAIL sens,STAT1 inh-2,NFkB inh,STAT3 inh 2,others
Cn1c(C(=O)N2CCN(c3ccc([N+](=O)[O-])cc3)CC2)cc2c(=O)[nH]c3ccccc3c21,27.5,18.6,-3.6,50.9*,17.9,34.5*,5.3,7.7,
Cc1noc(C)c1C(=O)Nc1cccnc1,7.0,13.0,2.9,7.2,-9.6,·,·,·,
COc1ccc(-n2c(SCc3ccccn3)nc3c(c2=O)SCC3)cc1OC,-9.1,5.0,0.3,39.9*,-6.1,29.8,-2.2,-23.6,
CN1CCN(Cc2nc3ccccc3c(=O)n2Cc2nc(-c3ccccc3F)cs2)CC1,5.5,-1.5,-101.1,49.9*,-11.2,50.8*,6.2,-8.9,
Oc1ccc(Oc2ccc3c(C(F)(F)F)cc(C(F)(F)F)nc3n2)cc1,21.0,19.6,1.9,61.5*,-23.7,53.6*,22.6*,13.7,
Cc1nc2ncccn2c1-c1csc(Nc2ccc(O)cc2)n1,7.8,30.3,-0.5,45.1*,-51.7,42.5*,8.7,32.4*,
S=C(Nc1ccc(Cl)cc1)c1nc2ccccc2s1,25.5,-23.3,1.2,-31.4,30.1,·,·,·,
CN1CCN(Cc2nc3ccccc3c(=O)n2Cc2nc(-c3cccc([N+](=O)[O-])c3)cs2)CC1,14.0,-10.3,·,62.3*,20.5,37.9*,3.3,-7.2,
COc1ccccc1NC(=O)N(C)C[C@@H]1OCc2cnnn2CCCC(=O)N([C@@H](C)CO)C[C@H]1C,·,·,·,·,1.4,·,·,·,
O=C(Nc1ccccc1C(=O)O)c1ccc(Br)c(S(=O)(=O)NCc2ccccc2)c1,·,7.1,-3.7,50.6*,0.7,29.1,5.1,3.2,
CN1CCN(Cc2nc3ccccc3c(=O)n2Cc2nc(-c3ccc4ccccc4c3)cs2)CC1,-3.1,-1.2,-6.9,45.4*,77.2*!,40.5*,-1.6,2.6,
COc1ccc2c(c1)CCc1c(C(=O)NCc3ccco3)noc1-2,15.9,3.7,3.3,-33.7,2.3,·,·,·,PPC1 cytotox=11.1
CC1CCCN(C(=O)c2cccc(S(=O)(=O)N3CCCC3)c2)C1 (centres undefined),·,·,·,·,15.1,·,·,·,
CC(=O)Nc1ccc(S(=O)(=O)NCCC(=O)NCc2ccco2)cc1,·,·,·,·,-9.2,·,·,·,
COc1cccc(-c2noc(CCC(=O)NC3CCCCC3)n2)c1,-1.4,5.0,1.1,1.6,21.5,·,·,·,PPC1 cytotox=5.4
Fc1ccc(-c2cnn3c(-c4cccs4)ccnc23)cc1,59.4*,26.5,-0.1,35.0*,67.7*,-89.0,21.8*,-53.2,PPC1 cytotox=52.8*
O=C(NCCCN1CCCC1=O)c1cccc(C(F)(F)F)c1,0.8,7.0,-1.7,-3.4,-8.8,·,·,·,PPC1 cytotox=-2.6
O=C(Nc1ccc(Cl)c(C(F)(F)F)c1)C1Cc2c(-c3ccccc3)ccnc2O1 (centres undefined),·,·,·,·,-7.2,·,·,·,
O=C(O)c1cc(/C=C/c2ccc(N3CCOCC3)cc2)nc2ccccc12,89.6*,43.2,·,39.0*,87.2*,-4.8,38.0*,-12.7,PPC1 cytotox=91.2*
Cc1ccccc1-c1noc(N)c1C#N,-1.2,3.2,-5.8,34.6*,18.3,41.6*,-3.7,1.9,
COCCNc1nc(-c2ccccc2F)c2sc(-c3ccccc3)cc2n1,·,·,·,·,6.3,·,·,·,
Cc1ccc2sc(-c3ccc(NC(=O)/C=C\C(=O)O)cc3)nc2c1,43.6,19.3,8.7,43.0*,39.3,-91.2,-36.3,-20.6,PPC1 cytotox=43.7
COCC(=O)N1C[C@H](C)[C@H](OC)CN(C)C(=O)c2cc(NC(=O)Nc3cccc(F)c3)ccc2OC[C@@H]1C,·,·,·,·,4.3,·,·,·,
O=C(CSc1nc2c(c(=O)n1-c1ccccc1)SCC2)N1CCN(c2ccccc2)CC1,43.3,13.6,-0.2,44.8*,-5.8,53.0*,15.7*,15.7,
CCCOc1ccc(C(=O)C(c2ccccc2)N2CCOCC2)cc1 (centres undefined),0.2,4.6,3.3,4.4,-11.4,·,·,·,PPC1 cytotox=14.0
SMILES,PPC-1+TRAIL kill,STAT3 blocker,Platelet DG rel,STAT1 inh-1,C8 TRAIL sens,STAT1 inh-2,NFkB inh,STAT3 inh 2,others
COc1ccc(NC(C)C(=O)Nc2cccc(S(=O)(=O)N3CCOCC3)c2)cc1OC (centres undefined),·,·,·,·,6.6,·,·,·,
C=CCOC(=O)C1=C[C@@H](c2cn(C(C)=O)c3ccccc23)C[C@@H](OCCCCO)O1,5.6,·,3.8,33.8,-3.7,11.4,-5.1,-68.2,
O=C(N/N=C/c1ccncc1)c1nn(Cc2ccccc2)c(=O)c2ccccc12,7.6,15.6,-5.2,39.3*,3.0,22.6,-7.6,8.2,
Cc1ccc(S(=O)(=O)N2CCN(C(C(=O)Nc3ccc(F)cc3)c3ccccc3)CC2)cc1 (centres undefined),-15.6,-7.6,-14.8,43.0*,-3.6,46.8*,-5.4,-26.7,
COCCN(CCOC)C(=O)c1c[nH]c2ccc(S(=O)(=O)N(C)c3ccc(F)cc3)cc2c1=O,6.9,1.3,11.2,2.2,-22.1,·,·,·,
CN(C)Cc1nc2ccccc2c(=O)n1Cc1nc(C(C)(C)C)cs1,-20.7,21.7,·,52.8*,-1.3,29.8,1.5,7.0,
Cc1nn(CCCC(=O)Nc2cccnc2)c(C)c1[N+](=O)[O-],-8.3,5.2,0.5,4.8,-10.3,·,·,·,
CCCc1nnc(SCc2ccc(OC)cc2)n1N,-2.3,1.5,-1.8,-7.4,1.0,·,·,·,PPC1 cytotox=-16.1
COC(=O)[C@]12CCCCC=C1N(CCC1=CCCCC1)C(=O)[C@H](CC(=O)N1CCOCC1)C2,·,·,·,·,0.6,·,·,·,
COc1ccc(S(=O)(=O)Nc2ccc3c(c2)OCO3)cc1,8.9,1.2,-0.1,7.4,-32.0,·,·,·,
C[C@H](CO)N1C[C@H](C)[C@@H](CN(C)C(=O)Nc2ccc(F)cc2)Oc2ncc(-c3ccc(F)cc3)cc2C1=O,·,·,·,·,3.9,·,·,·,
C[C@@H]1CN([C@H](C)CO)C(=O)CCCn2cc(nn2)CO[C@H]1CN(C)S(=O)(=O)c1ccc(-c2ccccc2)cc1,·,·,·,·,-6.5,·,·,·,
Cc1cc(S(=O)(=O)NC(C)c2nnc3ccccn23)ccc1Br (centres undefined),·,·,·,·,3.4,·,·,·,
CC1C(=O)NN=C1C(=O)N/N=C\C(Br)=C\c1ccccc1 (centres undefined),78.4*,16.6,4.3,81.3*,73.9*,40.5*,2.9,-22.8,PPC1 cytotox=79.0*
